Among the test systems are NCI-H23 lung; NCI-H226 lung; NCI-H322M lung; HOP-62 NSCLC; NCI-H460 lung; HOP-92 NSCLC; NCI-H522 lung; A549/ATCC NSCLC; 786-0 renal; COLO 205 colon; DU-145 prostate; K-562 leukemia; MALME-3M melanoma; MDA-MB-231 breast; RXF 393 renal; SF-268 CNS; SF-295 CNS; SF-539 CNS; UACC-257 melanoma; M14 melanoma.
Holding throughout (test): NCI-60 one-dose screen, 48 h (100 = growth as untreated, 0 = no growth, -100 = all killed)
Common to all, as to conditions: 10 µM unless noted

The panel holds about 83,000 compounds, 20% with a hit somewhere; the sample as a whole holds those more often.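 Cells were grown in 96-well plates and exposed to the test compound at a single concentration for 48 hours; results are reported as percent growth, with values below 10 considered active.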 A number with no mark means an inactive call. The source made the active and inactive calls.

Regarding `O=c1ccc2nc(C(F)(F)F)nn(-c3ccccc3)c-2c1`, the growth in the test with NCI-H23 lung is 67.7%; in the test with NCI-H226 lung, 77.7%; with NCI-H322M lung it was 99.8%; in the test with HOP-62 NSCLC it was 69%; in the test on NCI-H460 lung, 97.3%; in the test on HOP-92 NSCLC, 35.2%. In addition, the growth with NCI-H522 lung is -56% (active); in the test with A549/ATCC NSCLC, 93%; in the test with 786-0 renal, 22.2%; in the test on COLO 205 colon it was -70.7% (active); in the test on DU-145 prostate it was 40.5%; in the test with K-562 leukemia, -35.1% (active). Also, the growth in the test on MALME-3M melanoma was -41.7% (active); in the test on MDA-MB-231 breast, 61%; in the test with RXF 393 renal, -20.5% (active); in the test on SF-268 CNS, 77.4%; in the test on SF-295 CNS it was 91.9%; in the test with SF-539 CNS it was 92.8%. Besides, the values for the growth with UACC-257 melanoma and in the test on M14 melanoma were 35.6% and 62.1%, respectively.
`Cc1c(N2CN3C[C@H](C)N4CN(c5c(C)n(C)n(-c6ccccc6)c5=O)CN5C[C@@H](C)N(C2)C3C54)c(=O)n(-c2ccccc2)n1C` (stereo not given in full): the growth was 95.1% with NCI-H23 lung; 101% with NCI-H226 lung; 103% in the test with NCI-H322M lung; 103% with HOP-62 NSCLC; 101% with NCI-H460 lung; 90.8% in the test with HOP-92 NSCLC. In addition, the growth in the test on NCI-H522 lung was 98.9%; in the test on A549/ATCC NSCLC it was 106%; in the test with 786-0 renal it was 102%; in the test on COLO 205 colon, 109%; in the test on DU-145 prostate it was 112%; in the test with K-562 leukemia it was 17.9%. The growth is 104% in the test with MALME-3M melanoma; 117% in the test with MDA-MB-231 breast; 101% with RXF 393 renal; 100% with SF-268 CNS; 99.3% in the test on SF-295 CNS; 91.2% with SF-539 CNS. Besides, the growth in the test with UACC-257 melanoma was 105%; in the test on M14 melanoma, 99.8%.
For `COc1ccc(C/C(C)=C(\c2ccc(O)cc2)c2ccc(OCCN3CCCC3)cc2)cc1`, the growth in the test with NCI-H23 lung was 105%; in the test on NCI-H226 lung it was 113%; in the test on NCI-H322M lung, 99.2%; in the test with HOP-62 NSCLC, 102%; in the test with NCI-H460 lung, 113%; with HOP-92 NSCLC, 104%. Also, the growth was 97.5% in the test on NCI-H522 lung; 98% in the test with A549/ATCC NSCLC; 100% in the test on 786-0 renal; 111% in the test with COLO 205 colon; 104% in the test on DU-145 prostate; 85.5% in the test with K-562 leukemia. Also, the growth in the test with MALME-3M melanoma is 94.1%; in the test on MDA-MB-231 breast, 104%; in the test on RXF 393 renal, 136%; in the test on SF-268 CNS it was 107%; in the test on SF-295 CNS it was 102%; in the test with SF-539 CNS it was 99.9%. Moreover, the values for the growth in the test with UACC-257 melanoma and with M14 melanoma were 99.1% and 95.2%, respectively.
For the compound `CCN1CCN(CC(=O)Nc2nc3ccc(NCc4ccc(Br)cc4)cc3s2)CC1`, the growth in the test on NCI-H23 lung was 70.4%; in the test on NCI-H226 lung, 64.6%; in the test with NCI-H322M lung, 84.9%; in the test with HOP-62 NSCLC, 64.8%; in the test on NCI-H460 lung, 26.3%; in the test on HOP-92 NSCLC, 40.9%. Further, the growth with NCI-H522 lung is 99.5%; in the test on A549/ATCC NSCLC, 64.5%; in the test with 786-0 renal, 61.3%; in the test on COLO 205 colon it was -48.9% (active); in the test on DU-145 prostate, 83.9%; in the test on K-562 leukemia, -49.7% (active). Besides, the growth in the test on MALME-3M melanoma was -68.2% (active); in the test with MDA-MB-231 breast, 45.6%; with RXF 393 renal, 63.9%; in the test with SF-268 CNS, 72.1%; in the test on SF-295 CNS, 86.4%; in the test on SF-539 CNS, 39.2%. In addition, the growth in the test with UACC-257 melanoma is 17.7%; in the test with M14 melanoma it was -56.2% (active).
Turning to `C=C(C)[C@@H]1CC[C@]2(CO)CC[C@]3(C)[C@H](CC[C@@H]4[C@@]5(C)CCC(NCCc6ccc(O)cc6)C(C)(C)[C@@H]5CC[C@]43C)[C@@H]12` (stereo not given in full), the growth is -86.6% (active) with NCI-H23 lung; 66.8% in the test on NCI-H226 lung; -76.5% (active) in the test with NCI-H322M lung; -77.5% (active) in the test with HOP-62 NSCLC; -89.5% (active) in the test on NCI-H460 lung; -93.2% (active) with HOP-92 NSCLC. The growth with NCI-H522 lung was -81.3% (active); in the test with A549/ATCC NSCLC it was -87.1% (active); in the test on 786-0 renal, -92.7% (active); in the test with COLO 205 colon, -76.4% (active); in the test on DU-145 prostate, -96.5% (active); with K-562 leukemia it was -51.2% (active). For the same compound, the growth in the test with MALME-3M melanoma is -81.5% (active); with MDA-MB-231 breast it was -87.3% (active); with RXF 393 renal it was -91.2% (active); in the test with SF-268 CNS, -88.8% (active); in the test with SF-295 CNS, -95.8% (active); in the test with SF-539 CNS, -88% (active). Besides, the growth in the test on UACC-257 melanoma was -78.2% (active); in the test with M14 melanoma, -84.9% (active).
Consider `Cn1cc(/C=C2/C(=O)Nc3ccccc32)c2ccccc21`, for which the growth was 73.4% in the test with NCI-H23 lung; 70.6% with NCI-H226 lung; 91.5% in the test with NCI-H322M lung; 76.8% in the test on HOP-62 NSCLC; 92.4% with NCI-H460 lung; 87.4% in the test on HOP-92 NSCLC. For the same compound, the growth was 77.8% in the test with NCI-H522 lung; 86.2% in the test with A549/ATCC NSCLC; 98.4% with 786-0 renal; 91.7% in the test on COLO 205 colon; 99.1% in the test with DU-145 prostate; 96.7% in the test on K-562 leukemia. Also, the growth is 94.5% with MALME-3M melanoma; 109% in the test with MDA-MB-231 breast; 96.7% in the test on RXF 393 renal; 84.5% with SF-268 CNS; 108% in the test on SF-295 CNS; 80% with SF-539 CNS. Moreover, the figures for the growth with UACC-257 melanoma and in the test with M14 melanoma were 95.9% and 92.3%, respectively.
On to `CC1(C)C2CC=C(/C=N/NC(=O)C3CCC(=O)N3)C1C2` (stereo not given), for which the growth with NCI-H23 lung is 97.7%; with NCI-H226 lung it was 106%; in the test on NCI-H322M lung, 107%; in the test on HOP-62 NSCLC it was 110%; in the test with NCI-H460 lung, 102%; in the test with HOP-92 NSCLC, 99.5%. Besides, the growth with NCI-H522 lung was 99.9%; in the test on A549/ATCC NSCLC it was 104%; in the test with 786-0 renal, 101%; in the test on COLO 205 colon it was 114%; in the test with DU-145 prostate it was 113%; in the test on K-562 leukemia it was 99.4%. Also, the growth in the test with MALME-3M melanoma was 105%; with MDA-MB-231 breast, 122%; in the test on RXF 393 renal it was 121%; with SF-268 CNS, 101%; in the test on SF-295 CNS it was 97.4%; in the test on SF-539 CNS, 100%. Further, the growth in the test with UACC-257 melanoma is 102%; in the test with M14 melanoma it was 107%.

These data come from PubChem BioAssay (NCI).
